Assay results from the supplement of paper PMC9446081.
Among all 39,000 compounds or so, about 220 (0.56%) showed activity. The entries come from a sample that favours actives as a whole.

Test system: Escherichia coli K-12 BW25113
Assay: relative growth (OD600 normalised to plate interquartile mean) (fraction); higher = less growth inhibition, active = 0.2 or less
Conditions: 50 µM; LB; incubation time: overnight (16-24 h)
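Note: Wild-type cells incubated without shaking, value is the mean of two biological replicates.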

Structure (SMILES) | relative growth
C[C@H](CO)N1C[C@H](C)[C@@H](CN(C)S(=O)(=O)c2cn(C)cn2)Oc2ccc(NC(=O)Nc3ccc(F)cc3)cc2CC1=O | 0.986 (inactive)
C[C@H]1CN([C@@H](C)CO)C(=O)Cc2cc(NS(=O)(=O)c3ccc(Cl)cc3)ccc2O[C@H]1CN(C)Cc1ccc(-c2ccccc2)cc1 | 0.992 (inactive)
COC1(NC(=O)C(C(=O)[O-])c2ccc(O)cc2)C(=O)N2C(C(=O)[O-])=C(CSc3nnnn3C)COC21.[Na+].[Na+] (stereo unspecified) | 0.0483 (active)
C[C@@H]1CN([C@H](C)CO)C(=O)c2cc(NC(=O)C3CCCCC3)ccc2O[C@@H](C)CCCCO[C@@H]1CN(C)S(=O)(=O)c1cccs1 | 0.933 (inactive)
COc1ccc(-c2cn(CCCNC(=O)[C@H](Cc3ccccc3)NS(=O)(=O)c3ccc(C)cc3)nn2)cc1OC | 1.02 (inactive)
C[C@H](CO)N1C[C@H](C)[C@@H](CN(C)S(C)(=O)=O)Oc2c(NC(=O)Nc3ccc4c(c3)OCO4)cccc2C1=O | 0.991 (inactive)
CN(C)C(=O)C[C@@H]1CC[C@@H]2[C@H](COC[C@H](O)CN2S(=O)(=O)c2ccccc2)O1 | 1.02 (inactive)
Cc1noc(C)c1NC(=O)N(C)C[C@H]1Oc2ccc(NS(=O)(=O)c3c(C)noc3C)cc2CC(=O)N([C@@H](C)CO)C[C@@H]1C | 0.985 (inactive)
C[C@H](CO)N1C[C@H](C)[C@@H](CN(C)C(=O)CN(C)C)Oc2ncc(-c3ccc(C(=O)N(C)C)cc3)cc2C1=O | 0.975 (inactive)
C[C@H](CO)N1C[C@H](C)[C@H](CN(C)S(C)(=O)=O)Oc2c(NC(=O)c3ccc(-c4nccs4)cc3)cccc2C1=O | 0.995 (inactive)
C[C@@H]1CN([C@@H](C)CO)C(=O)CCCn2nncc2CO[C@@H]1CN(C)S(=O)(=O)c1ccc(Oc2ccccc2)cc1 | 1.02 (inactive)
c1ccc(-c2ccnc(-c3cc(-c4ccccc4)ccn3)c2)cc1 | 0.99 (inactive)
COCC#Cc1ccc2c(c1)O[C@H](CN(C)C(=O)C1CCOCC1)[C@H](C)CN([C@@H](C)CO)S2(=O)=O | 1.01 (inactive)
N[C@@H](C(=O)N[C@@H]1C(=O)N2C(C(=O)O)=C(Cl)CS[C@H]12)c1ccccc1 | 0.0303 (active)
C[C@H](CO)N1C[C@H](C)[C@@H](CN(C)CC2CC2)Oc2c(NS(=O)(=O)c3cn(C)cn3)cccc2C1=O | 0.999 (inactive)
C[C@@H]1CN([C@H](C)CO)C(=O)CCCn2cc(nn2)CO[C@@H]1CN(C)Cc1ccc2c(c1)OCCN2C | 1.02 (inactive)
Cn1cc(CN2CCC(C(=O)N[C@@H](c3ccc(F)cc3)c3ccc4ccccc4n3)CC2)c2ccccc21 | 0.963 (inactive)
C[C@@H]1CN([C@H](C)CO)C(=O)c2cc(NC(=O)Cn3cnnn3)ccc2O[C@@H]1CN(C)Cc1ccncc1 | 1.01 (inactive)
C[C@H](CO)N1C[C@H](C)[C@H](CN(C)C(=O)c2ccncc2)OCCCC[C@H](C)Oc2ccc(NS(C)(=O)=O)cc2C1=O | 1.02 (inactive)
COc1ccc(S(=O)(=O)Nc2ccc3c(c2)CC(=O)N([C@H](C)CO)C[C@H](C)[C@H](CN(C)C(=O)Nc2c(C)noc2C)O3)cc1 | 1.02 (inactive)
O=c1nc[nH]c2n[nH]cc12 | 1.03 (inactive)

Structure (SMILES) | relative growth
C[N+](C)(CCOc1ccccc1)Cc1ccccc1.O=C(O)c1cc2ccccc2c(Br)c1O | 0.944 (inactive)
C[C@H](CO)N1C[C@H](C)[C@@H](CN(C)C)Oc2ccc(NS(C)(=O)=O)cc2CC1=O | 0.983 (inactive)
Cc1noc(C)c1NC(=O)Nc1ccc2c(c1)C(=O)N([C@@H](C)CO)C[C@@H](C)[C@@H](CN(C)S(=O)(=O)c1ccccc1)OCCCC[C@H](C)O2 | 0.998 (inactive)
Cc1oc(=O)oc1CN1CCN(c2cc3c(cc2F)c(=O)c(C(=O)O)c2n3C(C)S2)CC1 (stereo unspecified) | 0.0438 (active)
C[C@H]1CCCCO[C@H](CN(C)Cc2ccccc2)[C@@H](C)CN([C@@H](C)CO)C(=O)c2cc(NC(=O)Nc3cccc4ccccc34)ccc2O1 | 0.996 (inactive)
O=C(C[C@H]1C[C@@H]2c3cc(NS(=O)(=O)c4ccc(F)cc4)ccc3O[C@@H]2[C@@H](CO)O1)NCc1ccccn1 | 1.01 (inactive)
C[C@@H]1CCCCO[C@@H](CN(C)C(=O)Nc2ccc(C(F)(F)F)cc2)[C@H](C)CN([C@H](C)CO)C(=O)c2cc(NS(=O)(=O)c3cccs3)ccc2O1 | 1.03 (inactive)
O=C(OC(C(F)(F)F)C(F)(F)F)N1CCN(Cc2ccc(C(F)(F)F)cc2N2CCCC2)CC1 | 0.994 (inactive)
C[C@@H]1CN([C@H](C)CO)C(=O)c2cc(NC(=O)c3ccncc3)ccc2O[C@@H](C)CCCCO[C@H]1CN(C)Cc1ccc(C(F)(F)F)cc1 | 1 (inactive)
Cc1cc(C(C)(C)CC(C)(C)C)ccc1OCCOCC[N+](C)(C)Cc1ccccc1.[Cl-] | 0.0463 (active)
COc1c(N2CC3CCCNC3C2)c(F)cc2c(=O)c(C(=O)O)cn(C3CC3)c12.Cl (stereo unspecified) | 0.0459 (active)
COc1ccc2c(c1OC)C(=O)OC2C1c2c(cc3c(c2OC)OCO3)CCN1C.Cl (stereo unspecified) | 0.0513 (active)
NCCn1cccn1 | 1.01 (inactive)
CN1CCN(c2cc3c(cc2F)c(=O)c(C(=O)O)cn3-c2ccc(F)cc2)CC1.Cl | 0.0477 (active)
C[C@@H]1CN([C@H](C)CO)C(=O)Cc2cc(NC(=O)Nc3ccc(F)cc3)ccc2O[C@@H]1CN(C)Cc1ccc(Cl)c(Cl)c1 | 1.02 (inactive)
CN(C)CCCNC(=O)C[C@@H]1CC[C@@H]2[C@H](COc3ccc(NS(C)(=O)=O)cc3C(=O)N2C)O1 | 1 (inactive)
C=CC1=C(C(=O)O)N2C(=O)[C@@H](NC(=O)/C(=N/O)c3csc(N)n3)[C@H]2SC1 | 0.0336 (active)
COC(=O)[C@@H](NC(=O)c1cccc(NC=O)c1O)[C@@H](C)O | 1.04 (inactive)
CCN1CCN(CC(=O)Nc2ccc(-c3cccc4c(=O)cc(N5CCOCC5)oc34)c3sc4ccccc4c23)CC1 | 0.981 (inactive)
C[C@@H]1CN([C@H](C)CO)C(=O)Cc2cc(NC(=O)CCN3CCOCC3)ccc2O[C@H]1CN(C)Cc1ccc(C(=O)O)cc1 | 1.03 (inactive)
CO/N=C(\C(=O)N[C@@H]1C(=O)N2C(C(=O)O)=C(C[n+]3ccn4ncccc43)CS[C@H]12)c1nsc(N)n1 | 0.0425 (active)

Structure (SMILES) | relative growth
COCCNC(=O)C[C@H]1CC[C@H]2[C@@H](COC[C@@H](O)CN2C(=O)Nc2ccccc2OC)O1 | 0.949 (inactive)
C[C@H](CO)N1C[C@H](C)[C@H](CN(C)CC2CC2)Oc2ccc(NS(=O)(=O)c3cn(C)cn3)cc2CC1=O | 0.99 (inactive)
CC(C)NC(=O)Nc1ccc2c(c1)C(=O)N([C@H](C)CO)C[C@H](C)[C@@H](CN(C)CC1CCCCC1)OCCCC[C@@H](C)O2 | 0.975 (inactive)
Cc1noc(C)c1S(=O)(=O)Nc1ccc2c(c1)C(=O)N([C@H](C)CO)C[C@H](C)[C@H](CN(C)Cc1ccncc1)O2 | 0.999 (inactive)
Cn1cc(S(=O)(=O)N2CCN(c3ccc(F)cc3)CC2)c(=O)n(C)c1=O | 1.01 (inactive)
C[C@@H]1CCCCO[C@H](CN(C)Cc2ccc(C(F)(F)F)cc2)[C@H](C)CN([C@H](C)CO)C(=O)c2cc(NS(=O)(=O)c3ccc(F)cc3)ccc2O1 | 1.02 (inactive)
C[C@@H]1CN([C@@H](C)CO)C(=O)c2cc(C#Cc3ccc(F)cc3)cnc2O[C@@H]1CN(C)Cc1ccccn1 | 0.995 (inactive)
COC1C=COC2(C)Oc3c(C)c(O)c4c(O)c(c(C=NN5CCN(C6CCCC6)CC5)c(O)c4c3C2=O)NC(=O)C(C)=CC=CC(C)C(O)C(C)C(O)C(C)C(OC(C)=O)C1C (stereo unspecified) | 0.0719 (active)
C[C@H](CO)N1C[C@H](C)[C@@H](CN(C)Cc2ccc(Oc3ccccc3)cc2)Oc2ccc(NC(=O)C3CC3)cc2C1=O | 0.915 (inactive)
CON=C(C(=O)NC1C(=O)N2C(C(=O)[O-])=C(CSc3nc(=O)c([O-])nn3C)CSC12)c1csc(N)n1.O.O.O.[Na+].[Na+] (stereo unspecified) | 0.0494 (active)
CCCNC(=O)N1C[C@H](C)[C@H](OC)CN(C)C(=O)c2ccc(NS(=O)(=O)CC(F)(F)F)cc2OC[C@H]1C | 0.974 (inactive)
COc1cc(CN)cc(OC)c1OC | 1 (inactive)
Oc1c(Cl)cc(Cl)c2cccnc12 | 0.111 (active)
C[C@H]1CN([C@@H](C)CO)C(=O)c2cc(C#CC3(O)CCCC3)cnc2O[C@H]1CN(C)C(=O)CN(C)C | 0.988 (inactive)
CO/N=C(\C(=O)N[C@@H]1C(=O)N2C(C(=O)O[C@@H](C)OC(C)=O)=C(COC(N)=O)CS[C@H]12)c1ccco1 | 1.01 (inactive)
C[C@@H]1CN([C@H](C)CO)C(=O)c2cc(NC(=O)NC3CCCCC3)ccc2O[C@@H](C)CCCCO[C@H]1CN(C)Cc1ccncc1 | 1.02 (inactive)
C[C@@H]1CN([C@H](C)CO)C(=O)c2cc(NC(=O)Nc3ccc(F)cc3)ccc2O[C@@H](C)CCCCO[C@H]1CN(C)C(=O)Nc1ccc(C(F)(F)F)cc1 | 1 (inactive)
Nc1nc(/C(=N/O)C(=O)N[C@@H]2C(=O)N3C(C(=O)O)=C(/C=C4\CCN([C@@H]5CCNC5)C4=O)CS[C@H]23)ns1 | 0.0367 (active)
CC1=C(C(=O)O)N2C(=O)[C@@H](NC(=O)[C@@H](N)c3ccc(O)cc3)[C@H]2SC1 | 0.999 (inactive)
